Out of some 220,000 compounds screened, about 820 (0.37%) were called active. Shown is part of a subset that was picked to be rich in actives. A number with no mark means an inactive call. Rule as the data show it: active = fluorescence above about 47; inactive = the rest.
Assay: green autofluorescence of compounds with avidin beads – biophysical, 488/530 nm, flow cytometry, artefact control, profiling panel (AID 1775)
Details: compound fluorescence 488/530 nm, at 10 µM, hits give high values
For CC(C(=O)NC1CCCC1)N(c1ccc(Oc2ccccc2)cc1)S(C)(=O)=O (centres undefined), the fluorescence (KMESF) was 9. O=C1CC(N2CCN(c3ccc(F)cc3)CC2)C(=O)N1c1ccccc1 (centres undefined) gave a fluorescence (KMESF) of 9. With Cn1c(CCC(=O)OCC(=O)NCc2ccccc2Cl)nc(=O)c2ccccc21 the fluorescence (KMESF) was 21. COc1ccc(CCNC(=O)CCCCn2c(=O)[nH]c3ccccc3c2=O)cc1OC gave a fluorescence (KMESF) of 39. For Cc1ccccc1CS(=O)(=O)CC1(O)CCN(C(=O)c2cccc(C(F)(F)F)c2)CC1, the fluorescence (KMESF) was 88 (active). With Cc1ccccc1CN1CCN(C(=O)c2cccc(F)c2)CC1 the fluorescence (KMESF) was 4. In the case of Cc1ccc(S(=O)(=O)N(C)CC(=O)NC2CCCC2)cc1, the fluorescence (KMESF) is reported as 10. For CC1CCc2c(c3ccccc3[nH]c2=O)O1 (centres undefined), the fluorescence (KMESF) was 57 (active). Work on Cc1cc(=O)n2[nH]c(-c3sccc3-n3c(C)ccc3C)cc2n1 yielded a fluorescence (KMESF) of 5. With CC(NC(=O)c1ccc(N2CCNCC2)c([N+](=O)[O-])c1)C12CC3CC(CC(C3)C1)C2 (centres undefined) the fluorescence (KMESF) was 9. Work on CS/C(=C\C(=O)c1ccco1)Nc1ccccc1Cl yielded a fluorescence (KMESF) of 7. For Cc1ccc(OCC(=O)Nc2nnc(-c3ccco3)s2)cc1, the fluorescence (KMESF) was 8. COc1cccc(C(=O)N2CCCC(CCC(=O)NCc3ccc(F)c(F)c3)C2)c1 (centres undefined) gave a fluorescence (KMESF) of 8. With COc1ccc2c(c1)cc1n2CCN=C1NN the fluorescence (KMESF) was 7. In the case of COC(=O)c1c(C(=O)OC)c(-c2cccc(C)c2)n2c1CS(=O)C2 (centres undefined), the fluorescence (KMESF) is reported as 7. For O=C(CCC(=O)N1CCCC1)Nc1ccc([N+](=O)[O-])cc1, the fluorescence (KMESF) was 9. With N/C(=N\OC(=O)CCn1cccc(C(F)(F)F)c1=O)c1ccc(OC(F)(F)F)cc1 the fluorescence (KMESF) was 8. Molecule Cc1cc(Cl)ccc1NC(=S)N1CCC(C(N)=O)(N2CCCCC2)CC1 has a fluorescence (KMESF) of 10. With Oc1[nH]c2ccc(Br)cc2c1N=Nc1nn[nH]n1 the fluorescence (KMESF) was 4. Cc1ccc(S(=O)(=O)CC(=O)Nc2c(C)n(C)n(-c3ccccc3)c2=O)cc1 gave a fluorescence (KMESF) of 12. With C/C(=N/Nc1ccc(Cl)cc1)c1cnnc(-c2ccccc2)n1 the fluorescence (KMESF) was 21. In the case of COc1ccc(CCN2C(=O)CC(N3CCC(C(N)=O)CC3)C2=O)cc1OC (centres undefined), the fluorescence (KMESF) is reported as 5. COc1cc(C(=O)NCc2nnc(SCC(=O)Nc3nc4ccc(C)cc4s3)o2)cc(OC)c1OC showed a fluorescence (KMESF) of 19. With CC(C)CCNC(=O)C(C)N(C(=O)Cn1nnc(-c2ccc(F)cc2)n1)C1CCCC1 (centres undefined) the fluorescence (KMESF) was 51 (active). In the case of N#CCSc1nn(-c2ccc(F)cc2)c(=S)s1, the fluorescence (KMESF) is reported as 24. With O=C(Nc1cccc(-c2nc3ccccc3[nH]2)c1)c1ccc(C(=O)Nc2cccc(-c3nc4ccccc4[nH]3)c2)cc1 the fluorescence (KMESF) was 151 (active). O=C(c1cccc(S(=O)(=O)Nc2ccccc2Cl)c1)N1CCN(C(=O)c2ccco2)CC1 showed a fluorescence (KMESF) of 12. Clc1ccc(C2CC(c3cccs3)n3ncnc3N2)cc1Cl (centres undefined) gave a fluorescence (KMESF) of 7. For O=C(NCCCc1ccccc1)C1CCC(CNc2c(N3CCCCC3)c(=O)c2=O)CC1 (centres undefined), the fluorescence (KMESF) was 7. In the case of O=C(CSc1ccccc1)Nc1ccc(C(=O)Nc2cccc(O)c2)cc1, the fluorescence (KMESF) is reported as 15. COC(=O)c1ccc(C2CC(=O)Nc3cc(OC)c(OC)cc32)cc1 (centres undefined) showed a fluorescence (KMESF) of 19. Molecule CCOC(=O)CC(NC(=O)C1c2ccccc2Oc2ccccc21)c1ccc(C)cc1 (centres undefined) has a fluorescence (KMESF) of 11. Work on O=C(COc1ccc(Cl)cc1)N1CCN(c2cccc(C(F)(F)F)c2)CC1 yielded a fluorescence (KMESF) of 20. In the case of NC(=O)N/N=C\c1cccs1, the fluorescence (KMESF) is reported as 12. Cc1ncoc1C(=O)N1CCCC(C(=O)c2ccc3c4c(cccc24)CC3)C1 (centres undefined) showed a fluorescence (KMESF) of 10. For CSc1ccc(CN2C(=O)NC3(CCCCCC3)C2=O)cc1, the fluorescence (KMESF) was 50 (active). COc1cc(NC(=S)NNC(=O)CC(C)C)c(OC)cc1Cl showed a fluorescence (KMESF) of 13. In the case of CS/C(=C\[N+](=O)[O-])Nc1ccc(C)cc1, the fluorescence (KMESF) is reported as 12. With CN1CCN(Cc2c(O)ccc3c2oc(=O)c2ccccc23)CC1 the fluorescence (KMESF) was 22. With FC(F)Oc1ccccc1C1CC(c2ccc(Br)s2)Nc2ncnn21 (centres undefined) the fluorescence (KMESF) was 72 (active). CCNC(=O)CCc1nc(-c2ccc(C)cc2)no1 gave a fluorescence (KMESF) of 4. Molecule O=C(/C(=N\O)n1cncn1)c1ccc(Br)cc1Br has a fluorescence (KMESF) of 5. Molecule CC(C)C(=O)Nc1c(O)c2ccccc2[nH]c1=O has a fluorescence (KMESF) of 10. For Cc1cc(C(=O)NCCc2ccc(Cl)cc2)n(-c2ccccc2)n1, the fluorescence (KMESF) was 6. In the case of CN(CC(=O)NC1CCCCC1)S(=O)(=O)c1cccc2cccnc12, the fluorescence (KMESF) is reported as 118 (active). With CN(C)/C(=N\OC(=O)c1ccccc1)c1nonc1N the fluorescence (KMESF) was 8. With CCOC(=O)c1sc(/N=C/Nc2nc(C)c(C(=O)OCC)s2)nc1C the fluorescence (KMESF) was 54 (active). For CCCCc1nc2c(=O)[nH]c3ccccc3c2o1, the fluorescence (KMESF) was 26. For CC(=O)Nc1cccc(Oc2cc(C#N)c(C#N)cc2N2CCOCC2)c1, the fluorescence (KMESF) was 7.

Source: PubChem BioAssay AID1775 (NMMLSC, 2009)
